p53ts 32C kill – p53ts cell cytotoxicity, permissive temperature; H1299-p53A138V at 32C, ATP luminescence viability, 24 h; Potency, µM (top dose mostly 46.1 µM), hits mostly cytotoxic; hit rate 0.93% among 130,000; note: nearly all actives have a fitted effect of over 55% in size
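Viability by ATPlite luminescence after 24 h compound treatment (up to 46 uM) at the permissive 32C. Cells are H1299 carrying p53 A138V. Scale runs from DMSO basal to 100 uM tamoxifen as full kill; AC50 from Hill fits.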
p53ts 39C kill – kills p53ts cells at the nonpermissive temperature | H1299-p53A138V viability at 39C, ATP luminescence, 24 h | Potency, µM (doses to about 46.1 µM), hits mostly cytotoxic | hit rate 1.5% among 130,000; note: nearly all actives have a fitted effect of over 55% in size
Luciferase inh – inhibitors of firefly luciferase. purified firefly luciferase, luminescence, 8 min. Potency, µM (doses to about 57.1 µM), hits mostly inhibitors. hit rate 2.2% among 72,000; note: nearly all actives have a fitted effect of over 40% in size
Target sequence (P08659 whole entry, looked up): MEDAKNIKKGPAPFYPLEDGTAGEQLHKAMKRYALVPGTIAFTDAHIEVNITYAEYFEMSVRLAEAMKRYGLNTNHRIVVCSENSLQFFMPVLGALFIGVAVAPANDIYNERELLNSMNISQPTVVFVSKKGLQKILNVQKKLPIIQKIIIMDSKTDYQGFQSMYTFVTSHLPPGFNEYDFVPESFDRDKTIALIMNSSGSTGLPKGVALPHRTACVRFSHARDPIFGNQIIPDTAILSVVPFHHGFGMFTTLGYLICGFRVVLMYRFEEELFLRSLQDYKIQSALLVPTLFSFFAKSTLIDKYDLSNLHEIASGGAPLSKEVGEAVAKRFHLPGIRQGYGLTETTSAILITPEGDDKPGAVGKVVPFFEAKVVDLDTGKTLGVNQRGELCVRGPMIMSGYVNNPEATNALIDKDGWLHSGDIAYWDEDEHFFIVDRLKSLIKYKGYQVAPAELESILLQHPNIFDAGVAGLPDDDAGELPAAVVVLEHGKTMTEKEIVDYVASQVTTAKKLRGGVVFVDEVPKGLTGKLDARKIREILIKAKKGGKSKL
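qHTS concentration-response profiling: light output of P. pyralis luciferase with luciferin and 10 uM ATP, imidazole buffer pH 7.2. Read by luminescence after 8-min room-temperature incubation.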
Each line names hits and unclear results; the compound was inactive in the other large screens. Only some compounds are listed: those with a hit (about 2.5% of all), similar ones and a draw of the others. Calls come from the whole dose curve; as a rule, active = well fitted curve in the direction sought with a large enough effect; inconclusive = small, poorly fitted or top-dose-only effect, or another doubt; inactive = no such curve, though single readings can be large; an effect the other way counts as inactive or inconclusive.

COc1cc([C@@H](O)CO)ccc1OS(=O)(=O)O	none
Cc1ccc2nc(-c3ccc(NC(=O)c4ccco4)cc3)[nH]c2c1	Luciferase inh 5µM
CN(C)c1ccc(NC(=O)Nc2cccc(Cl)c2)cc1	p53ts 39C kill inconclusive, Luciferase inh 10µM
C=CCSc1nc2c(N)ncnc2n1[C@@H]1O[C@H](CO)[C@@H](O)[C@@H]1O	none
c1ccc(-c2nc3cc(Oc4ccc5oc(-c6ccccn6)nc5c4)ccc3o2)nc1	none
COc1ccc(NC(=O)c2cc3nc(-c4ccc(C)c(C)c4)cc(C(F)(F)F)n3n2)cc1	p53ts 39C kill 10µM (no result: Luciferase inh)
Cc1cc(C(=O)CSc2nc3ccccc3o2)c(C)n1C1CC1	none
O=C(NCCc1ccccc1Cl)c1ccc2c(c1)nc1n2CCCCC1	p53ts 32C kill 3.98µM, p53ts 39C kill 2.51µM (no result: Luciferase inh)
Cc1ccc2c(c1)c1c(c(=O)n(-c3ccccc3C)c(=O)n1CC(=O)NCc1ccccc1)n2C	none (no result: Luciferase inh)
COCCNc1cc(-c2ccccc2C(F)(F)F)ncn1	none
CC1(c2ccccn2)Nc2ccccc2-c2nc3ccccc3n21 (stereo not drawn)	none
CCOc1ccc(N2CC(c3nc4ccccc4n3CCCOc3ccc(OC)cc3)CC2=O)cc1 (stereo not drawn)	none (no result: Luciferase inh)
N[C@@H](C(=O)O)[C@@H]1C[C@H]1C(=O)O	none (no result: p53ts 32C kill, p53ts 39C kill)
Cc1cc(C)cc(OCCn2c(C3CC(=O)N(c4ccccc4Cl)C3)nc3ccccc32)c1 (stereo not drawn)	none (no result: Luciferase inh)
CCc1nnc(NC(=O)c2nc(S(=O)(=O)Cc3cccc(C)c3)ncc2Cl)s1	p53ts 32C kill inconclusive, p53ts 39C kill 5.01µM (no result: Luciferase inh)
CC(=O)N=C(N)Sc1nc2ccccc2[nH]1	Luciferase inh 12.6µM
O=c1cc(-c2ccccc2)oc2cc(O)c(O)cc12	p53ts 32C kill 2.51µM, p53ts 39C kill 2µM (no result: Luciferase inh)
O=C(Nc1cccc(-c2nc3ccccc3[nH]2)c1)c1ccco1	Luciferase inh 25µM
CCOC(=O)C1CCCN(C(=O)c2ccc3c(c2)N(Cc2ccccc2F)C(=O)c2ccccc2S3=O)C1 (stereo not drawn)	none (no result: Luciferase inh)
COC1=CC(=O)C(O)=C/C1=C\C=C\c1ccccc1	none (no result: Luciferase inh)
CC(C)NC(=O)c1ccc(-n2c(-c3ccccc3)cc3c2CCCCC3)cc1	none (no result: Luciferase inh)
CCCC(=O)c1cc(O)c(O)cc1O	none (no result: Luciferase inh)
CC1CCc2c(cc(-c3ccccc3)n2-c2ccc(C(=O)NC(C)C)cc2)C1 (stereo not drawn)	p53ts 39C kill 15.8µM (no result: Luciferase inh)
NCCC[C@H](N)CC(=O)N[C@H]1CNC(=O)[C@@H]([C@@H]2C[C@H](O)N=C(N)N2)NC(=O)/C(=C/NC(N)=O)NC(=O)[C@@H](CO)NC(=O)[C@@H](CO)NC1=O	none
Cc1c2cnn(-c3ccccc3)c(=O)c2c(C)n1C(C)C(=O)NCc1cccc(Br)c1 (stereo not drawn)	none (no result: Luciferase inh)
O=c1cc(-c2ccc(O)c(O)c2)oc2ccccc12	none (no result: Luciferase inh)
COc1ccc(CCNC(=O)CCCn2c(=O)c3cccn3c3ccc(F)cc32)cc1OC	none (no result: Luciferase inh)
O=C(CCCOc1ccc(Cl)cc1)N1CCOCC1	none
CCC1SC(=NC(=O)c2ccc(Cl)c(Cl)c2)NC1=O (stereo not drawn)	p53ts 32C kill 7.9µM, p53ts 39C kill 7.9µM, Luciferase inh inconclusive
Cc1ccc(CCNC(=O)c2ccc3c(c2)nc2n3CCOC2)cc1	none (no result: Luciferase inh)
CCCCCCCCCCCC1=C(O)C(=O)C=C(O)C1=O	p53ts 32C kill 12.6µM, p53ts 39C kill 12.6µM
Cn1cccc1-c1nc2ccc(NC(=O)c3ccco3)cc2[nH]1	Luciferase inh inconclusive
COc1ccc(N2CCN(C(=O)C(C)n3nc(C)c4sc5ccccc5c4c3=O)CC2)cc1 (stereo not drawn)	p53ts 32C kill 10µM, p53ts 39C kill 10µM (no result: Luciferase inh)
O=C(Nc1ccc(-c2cn3ccsc3n2)cc1)C1CC1	p53ts 32C kill 6.3µM, p53ts 39C kill 5µM, Luciferase inh 6.3µM
C[C@@](N)(/C=C\c1ccccc1)C(=O)O	none
CCOC(=O)c1c(C)[nH]c(C)c1S(=O)(=O)N1CCC(C(=O)NCc2ccccc2)CC1	none (no result: Luciferase inh)
CCN1CCN(C(=O)Nc2ccc(Cc3ccc(NC(=O)N4CCN(CC)CC4)cc3)cc2)CC1	Luciferase inh 13µM
COc1ccc(-c2nc3cnc(Oc4cccc(Cl)c4)nc3n(CCC#N)c2=O)cc1	none
O=C1OC(=O)c2ccccc21	none (no result: Luciferase inh)
CCCCOc1ccc(-c2nnn(CCC(=O)N3CCOCC3)n2)cc1	p53ts 32C kill inconclusive, p53ts 39C kill inconclusive, Luciferase inh 6.3µM
OC[C@@H]1O[C@H](O)[C@@H](Cl)[C@H](O)[C@@H]1O	none
CCOC(=O)C[C@@H](C(=O)OCC)[C@@H]1CCCCC1=O	none
C[C@H](C(=O)c1ccccc1)[C@@H](c1ccccc1)N1CCOCC1	none
COc1ccc(-c2cc(C(F)(F)F)nc(SCCC(=O)Nc3ccc(OC)c(OC)c3)n2)cc1	none (no result: Luciferase inh)
O=C(/C=C/Nc1ccc(F)cc1)c1ccco1	p53ts 32C kill 7.9µM, p53ts 39C kill 13µM, Luciferase inh 3.2µM

Assay outcomes (PubChem BioAssay)
